# Laboratory results as given in ChEMBL document CHEMBL4513216, “Probing the Open Global Health Chemical Diversity Library for Multistage-Active Starting Points for Next-Generation Antimalarials” (ACS Infect Dis, 2020).
# Screen size: about 69,000 compounds; about 8,600 (12%) showed an effect of 50% or more. The full list was thinned out, with strong results kept by preference.
# Test system: Plasmodium berghei
# Assay: Screen against P. berghei liver stage (PbLuc), transformed with Luciferase, at 10uM
# Assay type: functional, HepG2
# Conditions: tested at 10 uM
row,SMILES,INHIBITION [%]
1,N#Cc1cccc(OCc2ccoc2C(=O)N2CCCCC2)c1,-105
2,CN(C)CCN1CCOC2(CCN(c3nccs3)CC2)c2ccccc21,58.5
3,COc1cccc(F)c1CN1CCC(c2nc(C)cc(C)n2)C1 (stereo unspecified),43.45
4,COCC1CN(CC2CC2)Cc2ncn(CC3CC3)c21 (stereo unspecified),13.5
5,COCCNc1ccccc1CNC(=O)NCc1ccc(C)s1,64.1
6,Cc1cccc(C)c1Nc1noc2c1CN(C(=O)c1ccn(C)n1)CC2,30.35
7,CCC(=O)Nc1nnc2n(Cc3cccc(OC)c3)[nH]c(C)c1-2,-31
8,CN(C)C(=O)Cc1nc(CN2CCCC2Cn2cccn2)cs1 (stereo unspecified),47.9
9,Cc1ccc(CNC(=O)NC(C)CN2CCOCC2)s1 (stereo unspecified),14
10,Cc1ccccc1CNC(=O)CNc1ccc(OC2CCOC2)cc1 (stereo unspecified),-6.97
11,Clc1ccc(COCC2CCN(Cc3ccccn3)CC2)cc1,62.3
12,COc1cccn(CC(=O)N2CCCC3(CCOCC3)C2)c1=O,40.9
13,Cc1cc(NCCc2c(C)n[nH]c2C)nc(-c2cccnc2)n1,16.69
14,Cc1noc(C2CCC3(CCN(C(=O)c4cnccn4)CC3)O2)n1 (stereo unspecified),-4.32
15,CC(=O)N1CCCN(C(=O)NCc2cccnc2OC(C)C)CC1,-40.2
16,Cc1cc(C)nc(N2CCC(CNC(=O)c3cnccn3)CC2)n1,-51.4
17,O=C(c1c[nH]cn1)N1CCC(F)(F)C2(CCN(c3cccc(F)c3)C2)C1 (stereo unspecified),21.7
18,Cc1ccc(N2CCCC(NCc3ccc(-n4ccnc4)cc3)C2)nn1 (stereo unspecified),11.5
19,CNC(=O)c1cc2c(nc1NCC(C)C)CCN(S(=O)(=O)C1CC1)CC2,-6.75
20,Cc1ccc(-c2cc(C(=O)NCCCc3csc(N)n3)[nH]n2)s1,56.5
21,Cc1nn(C)c2c(NCCCn3cccn3)nc(C(C)C)nc12,62.3

row,SMILES,INHIBITION [%]
1,O=C(c1ccncc1F)N1CCc2ncnc(N3CCOCC3)c2CC1,5.44
2,Cc1cnc(NC(=O)c2ccc(C3CCCN3CC(C)C)s2)s1 (stereo unspecified),64
3,Cc1cn2c(n1)CCC(NC(=O)c1[nH]ncc1Br)C2 (stereo unspecified),40
4,O=C(c1cc(-c2cccs2)cs1)N1CCOCC1,-132
5,Cc1noc(C)c1CN1CCN(Cc2cccnc2)c2ncccc2C1,22.9
6,Clc1ccc(CNc2cnn(CCN3CCOCC3)c2)cc1Cl,56
7,O=C1NCC(C(=O)NCc2ccccc2CN2CCOCC2)N1 (stereo unspecified),15.2
8,O=C(c1ccco1)N1CCO[C@@H]2CN(c3ccccn3)CC[C@@H]2C1,-26.5
9,O=C(c1ccnn1COc1ccc(Cl)cc1)N1CCSCC1,33.4
10,Cn1ccc(-c2cc(C(=O)N3CCCCC3)c3ccccn23)n1,49.4
11,Cc1ccc(CN2C(=O)CCC2C(=O)Nc2cnn(C)c2)o1 (stereo unspecified),36.7
12,Cc1cc(C(=O)NCCc2nc3c(s2)CCCC3)n(C)n1,68
13,COc1ccc(S(=O)(=O)NCc2cccnc2N(C)C)cc1F,58.2
14,Cc1cccc(CC(=O)Nc2cnn(C3CCOC3)c2)c1 (stereo unspecified),-13.6
15,Cc1ccc(CN2CCC3(CC2)NC(=O)CC3c2ccncc2)cc1C (stereo unspecified),16.6
16,CNC(=O)CCc1cc(C)nc(C2CCN(c3ccccc3)CC2)c1,20.24
17,CCC(O)CN1CCN(C(=O)c2cccc3[nH]ncc23)CC1 (stereo unspecified),-29.8
18,Cc1cc(CNCC2CCCN(C(=O)OC(C)(C)C)C2)no1 (stereo unspecified),39
19,CC(C)CN1CCCC1c1ccc(C(=O)Nc2cccnc2)s1 (stereo unspecified),89.6
20,O=C(NCC1(O)COCCN(Cc2cccc(O)c2)C1)c1cscn1 (stereo unspecified),-19.7
